Assay results from publication PMC10668032, “Altered binding affinity of SIX1-Q177R correlates with enhanced WNT5A and WNT pathway effector expression in Wilms tumor”.
Over roughly 33,000 sequences, “e-score” has its median near -0.053; the highest 2% begin near 0.38. The sample as a whole holds a higher share of the highest values than the screen did.

Each sequence was assayed against T1, SIX1 homeodomain (reference allele) (human, UniProt Q15475 108-198) (assay: universal protein binding microarray; Universal all-10-mer PBM (8x60K, AMADID 030236), 300 nM GST-tagged protein, Alexa Fluor 488 anti-GST; buffer, salt, pH and temperature not stated (as in Berger); high values mean tight binding). Conditions: protein: ivt; tags: N-terminal GST; dsDNA, one strand shown.
T1 sequence: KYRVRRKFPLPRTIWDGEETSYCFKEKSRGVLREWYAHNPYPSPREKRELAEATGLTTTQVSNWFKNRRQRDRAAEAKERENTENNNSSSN
Outline: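 Duplicate protein binding microarrays (universal 'all 10-mer', 8×60K format) were incubated with GST-tagged homeodomains at 300 nM final concentration. Binding was quantified as 8-mer E-scores with the Universal PBM Analysis Suite.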

With GATGAGCC as the sequence, how does the binding signal read?
Its binding signal is 0.249 ± 0.0159 E-score.

For CGGGGATC, which binding signal is on record?
The binding signal was 0.396 ± 0.0226 E-score.

Which binding signal does the source give for ATCCGATC here?
The binding signal was 0.43 ± 0.0245 E-score.

How did the binding signal turn out when ATCGTAGG was run?
Its binding signal is 0.16 ± 0.0377 E-score.

ATGTATCG was tested. Which binding signal did it give?
The binding signal was 0.38 ± 0.0144 E-score.

How did the binding signal turn out when AGTCGATA was run?
The binding signal was 0.257 ± 0.0323 E-score.

For CATACCCG, which binding signal is on record?
Its binding signal is 0.259 ± 0.0615 E-score.

Which binding signal does the source give for ATATCATA here?
Its binding signal is 0.442 ± 0.0274 E-score.

How did the binding signal turn out when ATTAATCG was run?
Its binding signal is 0.16 ± 0.0622 E-score.

For CGATCCGC, which binding signal is on record?
Its binding signal is 0.418 ± 0.0398 E-score.

How did the binding signal turn out when AGAATACT was run?
Its binding signal is 0.208 ± 0.057 E-score.

With CATATCAC as the sequence, how does the binding signal read?
The binding signal was 0.446 ± 0.0382 E-score.

How did the binding signal turn out when ATAACACC was run?
Its binding signal is 0.301 ± 0.039 E-score.

With TCAGATGA as the sequence, how does the binding signal read?
The binding signal was 0.3071 ± 0.00299 E-score.

For ACATTGAT, which binding signal is on record?
The binding signal was 0.154 ± 0.01 E-score.

How did the binding signal turn out when CTATACTC was run?
Its binding signal is 0.243 ± 0.0735 E-score.

How did the binding signal turn out when CTGCGATC was run?
The binding signal was 0.322 ± 0.0185 E-score.

TGATACCA was tested. Which binding signal did it give?
Its binding signal is 0.4811 ± 0.00363 E-score.

GATCAACC was tested. Which binding signal did it give?
The binding signal was 0.319 ± 0.0399 E-score.

For TATCTCCA, which binding signal is on record?
Its binding signal is 0.282 ± 0.0362 E-score.

CATACTCA was tested. Which binding signal did it give?
The binding signal was 0.152 ± 0.0301 E-score.

AGTATCCA was tested. Which binding signal did it give?
Its binding signal is 0.391 ± 0.00372 E-score.

Which binding signal does the source give for TATACGGA here?
Its binding signal is 0.28 ± 0.0266 E-score.

With GATCTCCA as the sequence, how does the binding signal read?
Its binding signal is 0.239 ± 0.0181 E-score.

TATCCATA was tested. Which binding signal did it give?
The binding signal was 0.39076 ± 0.000148 E-score.

With ATCGTATC as the sequence, how does the binding signal read?
The binding signal was 0.441 ± 0.0183 E-score.

How did the binding signal turn out when ACACCCAA was run?
The binding signal was 0.331 ± 0.0548 E-score.

Which binding signal does the source give for ATTGATCC here?
Its binding signal is 0.406 ± 0.0164 E-score.

How did the binding signal turn out when ATCATGAG was run?
The binding signal was 0.23 ± 0.0357 E-score.

Which binding signal does the source give for AGTATAAT here?
The binding signal was 0.265 ± 0.0967 E-score.

Which binding signal does the source give for GCGGATGA here?
The binding signal was 0.171 ± 0.0144 E-score.

Which binding signal does the source give for ACTAATCT here?
Its binding signal is 0.192 ± 0.0141 E-score.

How did the binding signal turn out when CCGGTATC was run?
The binding signal was 0.465 ± 0.014 E-score.

For ATACCACC, which binding signal is on record?
The binding signal was 0.403 ± 0.00615 E-score.

ATATTCTC was tested. Which binding signal did it give?
Its binding signal is 0.269 ± 0.0439 E-score.

Which binding signal does the source give for ATCATTCC here?
Its binding signal is 0.291 ± 0.0446 E-score.

For AAAGATAT, which binding signal is on record?
The binding signal was 0.351 ± 0.0934 E-score.

Which binding signal does the source give for ATATCGAT here?
Its binding signal is 0.411 ± 0.0335 E-score.

With ATGATCAC as the sequence, how does the binding signal read?
The binding signal was 0.309 ± 0.0105 E-score.

How did the binding signal turn out when ATCAGGAA was run?
Its binding signal is 0.165 ± 0.0245 E-score.

TACACCTA was tested. Which binding signal did it give?
Its binding signal is 0.304 ± 0.0311 E-score.

GATCGAGC was tested. Which binding signal did it give?
The binding signal was 0.218 ± 0.00887 E-score.

Which binding signal does the source give for TCACACCA here?
The binding signal was 0.195 ± 0.0562 E-score.

How did the binding signal turn out when CCAATTAG was run?
Its binding signal is 0.188 ± 0.014 E-score.

How did the binding signal turn out when CGAGATCA was run?
Its binding signal is 0.287 ± 0.035 E-score.

Which binding signal does the source give for CCGCATCC here?
The binding signal was 0.159 ± 0.0829 E-score.

How did the binding signal turn out when TAGAGATA was run?
Its binding signal is 0.268 ± 0.0459 E-score.

For ATCTCCGA, which binding signal is on record?
Its binding signal is 0.258 ± 0.0265 E-score.

ACGGTATG was tested. Which binding signal did it give?
The binding signal was 0.157 ± 0.0316 E-score.

ATAATACA was tested. Which binding signal did it give?
The binding signal was 0.302 ± 0.0417 E-score.

GATCGGAA was tested. Which binding signal did it give?
Its binding signal is 0.167 ± 0.0621 E-score.

With CTATCTGA as the sequence, how does the binding signal read?
The binding signal was 0.231 ± 0.0348 E-score.

CTCGATAC was tested. Which binding signal did it give?
The binding signal was 0.41 ± 0.0184 E-score.

Which binding signal does the source give for CGATAACC here?
The binding signal was 0.2329 ± 0.00167 E-score.

How did the binding signal turn out when GATATTAC was run?
Its binding signal is 0.319 ± 0.0605 E-score.

How did the binding signal turn out when CCTGATAC was run?
Its binding signal is 0.4721 ± 0.0017 E-score.

Which binding signal does the source give for CTAGACAC here?
Its binding signal is 0.158 ± 0.012 E-score.

How did the binding signal turn out when CGGTACTC was run?
The binding signal was 0.176 ± 0.0493 E-score.

With AATCGATA as the sequence, how does the binding signal read?
The binding signal was 0.335 ± 0.0577 E-score.

How did the binding signal turn out when GGAATACC was run?
Its binding signal is 0.295 ± 0.024 E-score.

How did the binding signal turn out when ATCATGGC was run?
Its binding signal is 0.209 ± 0.00482 E-score.

With AGATACCC as the sequence, how does the binding signal read?
Its binding signal is 0.4684 ± 0.00214 E-score.

How did the binding signal turn out when GATCCTCA was run?
The binding signal was 0.295 ± 0.0129 E-score.

GATCGGCA was tested. Which binding signal did it give?
The binding signal was 0.211 ± 0.0237 E-score.

AATACCGA was tested. Which binding signal did it give?
The binding signal was 0.321 ± 0.0139 E-score.

For GATAGTAC, which binding signal is on record?
The binding signal was 0.212 ± 0.0174 E-score.

Which binding signal does the source give for ACACGGTA here?
The binding signal was 0.188 ± 0.0434 E-score.

For CGATCCTC, which binding signal is on record?
Its binding signal is 0.333 ± 0.00326 E-score.

TATACTCA was tested. Which binding signal did it give?
The binding signal was 0.192 ± 0.0629 E-score.

How did the binding signal turn out when AGCATATA was run?
The binding signal was 0.239 ± 0.0331 E-score.

Which binding signal does the source give for CGAATACG here?
Its binding signal is 0.2 ± 0.0406 E-score.

For GACGTATA, which binding signal is on record?
The binding signal was 0.213 ± 0.108 E-score.

How did the binding signal turn out when CGTATAGC was run?
The binding signal was 0.185 ± 0.0242 E-score.

Which binding signal does the source give for GATTAATA here?
Its binding signal is 0.301 ± 0.0732 E-score.

For ATCTGAAC, which binding signal is on record?
The binding signal was 0.179 ± 0.00772 E-score.

CGGATCCC was tested. Which binding signal did it give?
The binding signal was 0.399 ± 0.0592 E-score.

For ATACGGGA, which binding signal is on record?
The binding signal was 0.367 ± 0.0155 E-score.

How did the binding signal turn out when TCCATCAA was run?
Its binding signal is 0.168 ± 0.0474 E-score.

How did the binding signal turn out when GAACGATA was run?
The binding signal was 0.383 ± 0.0174 E-score.

Which binding signal does the source give for AGTGTGAT here?
The binding signal was 0.247 ± 0.0427 E-score.

How did the binding signal turn out when AGTGATCC was run?
Its binding signal is 0.4519 ± 0.00218 E-score.

For TGATCCCA, which binding signal is on record?
The binding signal was 0.3763 ± 0.00132 E-score.

How did the binding signal turn out when ATCCAGTA was run?
Its binding signal is 0.242 ± 0.0094 E-score.

With ATATATTG as the sequence, how does the binding signal read?
Its binding signal is 0.238 ± 0.0753 E-score.

For CGTGATAG, which binding signal is on record?
Its binding signal is 0.244 ± 0.00391 E-score.

With ATCATATA as the sequence, how does the binding signal read?
Its binding signal is 0.271 ± 0.0327 E-score.
